HCT116 bCat-KO = primary screen for growth suppressors in beta-catenin knockout HCT116 cells (colon tumor, human); HCT116 beta-catenin knockout viability, CellTiter-Glo, 60 h; stronger effect = lower value; viability, % at 10 µM; 140,000 tested, 1.5% active; AID 818, 2007;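 active means viability at or under a set limit, the compound median less 4 SD, cut at about 6% in these data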;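 further: 0% = Hyamine 1622 control at 20 µM and 100% = untreated cell control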
WT yeast gro inh = growth inhibition of WT strain, primary screen, mitochondrial fusion inhibitor project, WT and mutant strains, chemical genetic. 190,000 tested, 2.1% active. inhibition, % at 10 µM. mitochondrial fusion phenotypic screen. AID 1362, 2008; in the data active means inhibition above about 58%; tested in S. cerevisiae
PTEN del growth = growth suppression of PTEN-null HCT116, primary screen, cell-based, CellTiter-Glo | HCT116 PTEN-null viability, 60 h; stronger effect = lower value | viability, % at 10 µM | 140,000 tested, 1.2% active | AID 827, 2007;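 active means viability at or below a set limit, 4 SD under the median of all tested compounds, cut at about 3.7% in these data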;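 further: PTEN knockout HCT116 line with beta catenin targeted HCT116 as companion control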
DAT uptake mod = changed hDAT dopamine uptake under cocaine IC80, either direction, primary screen, cocaine antagonist project, cell-based, LLC-PK1 hDAT, [14C]-dopamine uptake, MLSMR; Sodium-dependent dopamine transporter (Homo sapiens), Q01959; LLC-PK1 hDAT cells, [14C]-dopamine uptake with cocaine IC80; actives deviate in either direction; B-score at 10 µM; 110,000 tested, 1.3% active;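 active means Z score or B-score, a plate-position-corrected score, falls beyond the plate's 99.7% confidence bounds, in either direction; inactive means both scores lie inside the 99.7% bounds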;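 further: scored against the spread of the other compound wells on the same plate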
Target sequence (Q01959 whole entry, looked up): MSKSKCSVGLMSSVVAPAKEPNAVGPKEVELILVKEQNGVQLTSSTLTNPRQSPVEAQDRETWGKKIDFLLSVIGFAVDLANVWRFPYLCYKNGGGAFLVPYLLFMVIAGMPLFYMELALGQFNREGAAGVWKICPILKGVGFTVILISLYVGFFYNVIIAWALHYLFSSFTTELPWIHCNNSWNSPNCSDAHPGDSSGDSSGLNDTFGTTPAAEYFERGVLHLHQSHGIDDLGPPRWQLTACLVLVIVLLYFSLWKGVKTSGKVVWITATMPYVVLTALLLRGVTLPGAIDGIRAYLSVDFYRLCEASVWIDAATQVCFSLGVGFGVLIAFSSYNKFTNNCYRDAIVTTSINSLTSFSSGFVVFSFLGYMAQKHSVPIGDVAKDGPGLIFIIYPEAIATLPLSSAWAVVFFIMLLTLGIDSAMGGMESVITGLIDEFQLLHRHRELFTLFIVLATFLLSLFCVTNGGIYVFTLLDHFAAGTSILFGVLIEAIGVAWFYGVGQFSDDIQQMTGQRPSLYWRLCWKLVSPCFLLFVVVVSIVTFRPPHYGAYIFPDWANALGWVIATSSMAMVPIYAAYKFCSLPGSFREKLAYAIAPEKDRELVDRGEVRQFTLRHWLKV
Active calls of the source: *; nt = no result shown. The list is not random: actives were taken first. Their share in the collection is about 3.6%.

SMILES	HCT116 bCat-KO	WT yeast gro inh	PTEN del growth	DAT uptake mod
O=[N+]([O-])c1cc(/C=N/O)ccc1Oc1ccccc1Cl	nt	35	nt	nt
CCOC(=O)C1=C(C)N=C2SCCC(=O)N2C1c1sccc1C (centres undefined)	83	65*	81	0.63
CCc1ccccc1N1CC23C=CC(O2)C(C(=O)OC)C3C1=O (centres undefined)	93	17	91	-0.53
CN(Cc1ccccc1)C(=O)c1oc(=O)c2ccccc2c1-c1ccccc1	82	29	76	nt
Fc1ccc(/C=N/Nc2ccccn2)cc1	99	13	99	nt
OCCOc1cccc(CN2CCC(CO)(CCOc3ccccc3)CC2)c1	nt	-17	nt	nt
Cc1ccnc(NS(=O)(=O)c2ccc(N=CC3=C(O)CC(C)(C)CC3=O)cc2)n1	95	67*	100	0.15
Cc1ccc(CCc2nnc(SCC(=O)Nc3cc(Cl)ccc3Cl)n2-c2ccccc2)o1	83	61*	72	nt
O=C(/C=C/c1ccc(Cl)cc1Cl)NCCSc1ccccc1	90	64*	90	nt
COc1ccc(Br)cc1CSC(=N)N	nt	-4	nt	nt
Cc1cc(/C=N\NC(=O)CC(=O)NC2CCCCC2)c(C)n1-c1cccc(Cl)c1Cl	76	4	80	nt
N/N=C(/Cc1nc2ccccc2[nH]1)c1ccc([N+](=O)[O-])cc1	nt	90*	nt	nt
Cc1ccc2c(c1)/C(=N/OS(=O)(=O)c1ccccc1)CCS2	nt	nt	nt	-1.3
Cc1ccc(-c2nnn(CC(=O)N3CCCc4ccccc43)n2)cc1	96	15	94	-7.8*
O=C(Nc1ccc([N+](=O)[O-])cc1)Nc1nc(-c2ccc(Cl)s2)cs1	1.5*	87*	1.2*	nt
Cc1ccc(S(=O)(=O)C(NC(=O)c2ccccc2)=C(Cl)Cl)cc1	nt	nt	nt	-1
O=C(CCS(=O)(=O)Cc1ccccc1)NCC1CCCO1 (centres undefined)	97	-13	110	2.1*
O=c1c2ccccc2nc2c3ccccc3c(NCCN3CCOCC3)nn12	1.9*	-4	2.5*	0.026
Fc1ccc(CNC(=S)Nc2cccc(C(F)(F)F)c2)cc1	15	58*	18	nt
CCCCC1CCC(c2nc(-c3cccnc3)no2)CC1 (centres undefined)	81	68*	80	-0.36
CN(c1ccccc1)S(=O)(=O)c1cccc(NC(=O)CCN2C(=O)C3CCCCC3C2=O)c1 (centres undefined)	nt	-13	nt	nt
COc1ccc(-c2c(C#N)c(SCC(=O)c3cc4ccccc4oc3=O)nc(C)c2C(=O)Nc2ccccc2)cc1	3.2*	4	4	nt
CCOc1ccc2oc(C(=O)OCC(=O)NC3CC3)c(C)c2c1	nt	-15	nt	nt
CC(=O)c1cccc(NC(=O)CN(C)S(=O)(=O)c2ccccc2)c1	nt	-1	nt	nt
COc1cc2nc(SCC(=O)NCc3ccco3)n(Cc3ccc(Cl)cc3)c(=O)c2cc1OC	12	-1	10	3.8*
SMILES	HCT116 bCat-KO	WT yeast gro inh	PTEN del growth	DAT uptake mod
Cc1ccc(S(=O)(=O)Nc2ccc3nc(-c4cccn4C)[nH]c3c2)cc1	91	-1	87	-2.9*
O=C(O)c1ccc(-c2nc(-c3ccccc3)c(-c3ccccc3)[nH]2)cc1	99	14	99	nt
CCOC(=O)c1cnc(-n2nc(C)cc2C)nc1NCCc1ccccc1	2.2*	74*	2.9*	2
O=C(Cc1ccccc1)NCC1CCCO1 (centres undefined)	100	-18	97	-0.0019
COc1ccc(C)cc1N(CC(=O)N1CCc2ccccc2C1)S(C)(=O)=O	nt	0	nt	nt
O=C(NCc1ccccc1)c1ccc(-c2ccccc2C(F)(F)F)o1	97	58*	94	-0.72
CCOC(=O)c1cc2c(ccn2C)n1Cc1ccccc1Cl	nt	69*	nt	nt
O=C(N/N=C/c1ccc(Cl)cc1)c1cc(-c2cccnc2)nc2ccccc12	nt	8	nt	nt
CCC(c1nnnn1CC1CCCO1)N(CCN1CCOCC1)Cc1cc2cc(C)ccc2[nH]c1=O (centres undefined)	78	12	69	-1.8*
COc1cc(C(=O)Oc2c(CN3CCOCC3)cc(Cl)c3cccnc23)cc(OC)c1OC	2.4*	0	1.5*	nt
O=C(Nc1ccc(Cl)cc1)c1csc(Cc2ccccc2)n1	nt	74*	nt	nt
CCOC(=O)c1cnc(SC)nc1Sc1cc(Cl)ccc1Cl	78	71*	81	-1.2
CCOC(=O)c1c(NC(=O)c2ccccc2Cl)sc2c1CCc1ccccc1-2	76	6	81	nt
Cc1ccc(C(C)(C)C)c(OCCOCCN2CCCC2)c1	63	9	60	nt
CCc1ccc(C2=NNC(=Nc3c(C)n(C)n(-c4ccccc4)c3=O)SC2)cc1	nt	2	nt	nt
COc1ccc(S(=O)(=O)NC(C)C(=O)Nc2ccccc2C(F)(F)F)cc1 (centres undefined)	101	-1	93	-1.7*
COc1ccc(NC(=O)CSc2c3c(nc4ccccc24)CCCC3)c(OC)c1	5.9*	12	11	nt
Cc1[nH]n(-c2ccccc2)c(=O)c1C=Nc1cccc2cccnc12	3.0*	-6	5	nt
CCCOc1ccc(C2C(C(=O)c3ccco3)=C(O)C(=O)N2CCN2CCOCC2)cc1OC (centres undefined)	87	58*	94	nt
CC(=O)Oc1ccccc1-c1nc(C)nc(N(C)C(C)=O)n1	86	9	100	-2.8*
Cc1ccc(C2=NNC(=O)C(c3ccc(Cl)cc3)C2)cc1 (centres undefined)	86	25	101	0.012
Cn1c(C(=O)NC2CCCCCC2)cc2c(=O)n(C)c3ccccc3c21	61	10	54	1.8
Nc1[nH]n2c(=O)cc(-c3ccccc3)nc2c1N=Nc1ccc(S(N)(=O)=O)cc1	nt	3	nt	nt
O=C(N/N=C/c1sc2ccccc2c1O)c1cccc2ccccc12	4.1*	8	4	nt
COc1ccc(C(C)=O)cc1CSc1nc2ccccc2c(=O)n1-c1ccccc1C	71	61*	57	nt
SMILES	HCT116 bCat-KO	WT yeast gro inh	PTEN del growth	DAT uptake mod
CCC(C)(C)NC(=S)Nc1ccccc1C	nt	27	nt	nt
Cc1ccc(C(=O)OCCN2CCN(c3ncc(C(F)(F)F)cc3Cl)CC2)cc1	88	67*	90	1.2
CCCCCC(=O)O[C@]1(C(C)=O)CC[C@H]2[C@@H]3CCC4=CC(=O)CC[C@]4(C)[C@H]3CC[C@@]21C	4.8*	74*	7	0.57
CCOC(=O)N1CCN(c2nc3ccccc3nc2C(C#N)S(=O)(=O)c2ccc(C)cc2)CC1 (centres undefined)	95	-5	78	nt
O=C(Nc1cccc(Cl)c1)c1csc(-c2ccccc2)n1	85	61*	78	nt
CCOC(=O)c1c(-c2ccccc2)nnn1-c1nc(OCC)nc(N2CCCCC2)n1	71	-13	63	1.8*
O=C(COc1ccc(/C=N/NC(=O)c2cc3ccccc3o2)cc1Cl)Nc1ccccc1	2.8*	-9	1.5*	-0.66
CN1/C(=C\C=Nc2ccc3ccccc3c2)C(C)(C)c2ccccc21	47	77*	50	1.2
O=C(NCC(c1ccco1)N1CCCCC1)c1ccc(OCc2ccccc2)cc1 (centres undefined)	nt	71*	nt	nt
Cc1cc(C)c2nc(NNC(=O)c3cc(=O)c4ccccc4o3)sc2c1	nt	-10	nt	nt
CCOc1cc(N2CCOCC2)c(OCC)cc1NC(=O)c1ccc(NC(C)=O)cc1	nt	-25	nt	nt
Clc1ccc2c(N/N=C/c3ccccc3Br)ccnc2c1	16	95	7	nt
COc1ccc(NC(=O)C2CSC(C)(C)N2C=O)cc1 (centres undefined)	nt	-5	nt	nt
